Consider 11 compounds from PubChem BioAssay.

For experiment [1], the target named is 6-phosphogluconate dehydrogenase, decarboxylating (Homo sapiens) (UniProt P52209). Put plainly: 6PGD enzyme inhibitors, primary screen, biochemical, human, recombinant enzyme, NADPH absorbance (AID 1159550;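 active = at least 20% inhibition of 6-phosphogluconate dehydrogenase activity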). The conditions noted are these: recombinant 6PGD, NADPH absorbance 341 nm; at 10 µM; stronger effect = higher value.
Experiment [2] can be described thus: differential killing of epithelial or mesenchymal cells, primary screen, imaging, PC-3E GFP, TEM4-18 mCherry, co-culture (AID 1345086).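 For all read-outs here: cells exposed to compound for 72 h before imaging.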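 For red/green cell ratio (normalised): normalised mesenchymal count divided by normalised epithelial count so high means epithelial killing.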 The conditions noted are these: imaging cell counts, at 1 µM; for red/green cell ratio (normalised): actives lie on both sides, counts scaled to control wells, 1 = unselective.
Experiment [3] can be described thus: liver-stage malaria parasite growth inhibition, primary screen, cell-based, HepG2, luciferase luminescence, HepG2 viability (AID 624349; in the data active = parasite load remaining mostly below about 12%, no sharp cut-off; inactive = mostly above about 10%;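 note: 100% = mean of DMSO negative control wells on the same plate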). Particulars: P. berghei liver stage in HepG2, luciferase luminescence, concentration not given here; parasite load remaining: stronger effect = lower value; viability: measured here: HepG2 viability without parasites.
Experiment [4] is described as follows: sensitizers of A549 cells to miR-34 induction, primary screen, imaging, A549 dox-inducible miR-34, nuclei and caspase counts (AID 1347080;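 active = compounds whose cell count with miR-34 switched on is under 0.7 times the count with it off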). The conditions noted are these: A549 miR-34 inducible, Hoechst nuclei count, 48 h.
Experiment [5] is described as follows: survival rescue of mitochondrial mutant cells in low glucose, primary screen, MELAS cybrids, Rieske KO mouse fibroblasts, CellTiter-Glo (AID 1508586;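 active = mean z-score across replicates of 1.96 or higher in either the MELAS or the Rieske mutant cell line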;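 note: z relative to plate mean and SD of compound and empty wells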). (In ATP-based viability assays light output follows the ATP content of the culture.)
Experiment [6] has as its target Mitogen-activated protein kinase 7 (Homo sapiens) (UniProt Q13164). Put plainly: ERK5 transactivation activators in reporter cells, primary screen, cell-based, HTS (AID 1508626;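 active = luciferase signal above three times the same-plate solvent-only control wells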;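 note: luciferase driven by Gal4-ERK5 fusion binding five Gal4 sites before minimal TATA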). The conditions noted are these: HeLa Gal4-ERK5 transactivation, 18 h, at 5 µM, stronger effect = higher value.
Experiment [7] can be described thus: viability rescue of complex I mutant cybrids, primary screen, cell-based, galactose medium, ATP luminescence (AID 1645843;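 active = z-score of at least 1.8 in each of two replicates, scored against plate mean and spread of sample wells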;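 note: positive z means more ATP and so rescue of galactose-driven cybrid death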). Particulars: complex I mutant cybrid cells, 72 h, stronger effect = higher value.
The nature of experiment [8]: polyglutamine-triggered caspase-3 activation inhibitors, cell-based (AID 1583). The conditions noted are these: polyglutamine-induced caspase-3 activation, cell assay; stronger effect = higher value;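 tested at 10 µM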.
The nature of experiment [9]: suppressors of polyQ aggregation in yeast, 75Q-TubU reporter (AID 1593). The conditions noted are these: Yeast 75Q polyglutamine aggregation reporter.
The nature of experiment [10]: rescue of polyQ-huntingtin neuronal dysfunction in worms, whole organism, C. elegans mechanosensory neurons, N-terminal huntingtin (AID 1599). The conditions noted are these: touch response, stronger effect = higher value.
Experiment [11] is described as follows: inhibitors of mitochondrial cytochrome c release, biochemical, purified mitochondria (AID 1603).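 Note: mouse liver mitochondria challenged with calcium chloride; signal normalized to the plate average as 100%.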 The conditions noted are these: stronger effect = lower value.
Experiment [12] can be described thus: inhibitors of polyQ protein aggregation (AID 1604). The conditions noted are these: polyglutamine-induced protein aggregation inhibition assay; stronger effect = higher value; tested at 2.5 µM.
Experiment [13] is described as follows: enhancers of glutamate uptake in motor neurons, MN-1 cell line (AID 1612).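 Note: tested at 1 µM final; 0% = mean of DMSO vehicle wells on each plate; positive means more glutamate uptake than control and negative means less.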 Particulars: MN-1 motor neuron cells, stronger effect = higher value.
A short description of experiment [14]: suppressors of polyglutamine aggregation in yeast, 75Q-TubH (AID 1616). Particulars: S. cerevisiae 75Q-TubH polyglutamine aggregation suppression; stronger effect = higher value.
The mark [15] stands for this setting: measured here: epithelial PC-3E GFP cell survival.
The mark [16] stands for this setting: measured here: mesenchymal TEM4-18 mCherry cell survival.
Setting [17] is: stronger effect = lower value, cell number ratio, induced over uninduced.
The mark [18] stands for this setting: measured here: relative caspase fold change +Dox/-Dox.
Setting [19] is: measured here: total cells with miR-34 induction, stronger effect = lower value.
Setting [20] is: measured here: total cells without miR-34 induction.

Where “and” joins values, the source holds several entries; their conditions need not be identical. Equal values may be shown once. For part of these data: Entries with a potency or affinity are not part of this list. Calls of active or inactive are those of the source.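 Rule for the calls, unless noted: active = compounds killing one labelled cell type while sparing the other, by normalised counts and ratio limits, not self-fluorescent; inactive = the rest.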

Sequence of 6-phosphogluconate dehydrogenase, decarboxylating (Homo sapiens) (P52209 whole entry, looked up): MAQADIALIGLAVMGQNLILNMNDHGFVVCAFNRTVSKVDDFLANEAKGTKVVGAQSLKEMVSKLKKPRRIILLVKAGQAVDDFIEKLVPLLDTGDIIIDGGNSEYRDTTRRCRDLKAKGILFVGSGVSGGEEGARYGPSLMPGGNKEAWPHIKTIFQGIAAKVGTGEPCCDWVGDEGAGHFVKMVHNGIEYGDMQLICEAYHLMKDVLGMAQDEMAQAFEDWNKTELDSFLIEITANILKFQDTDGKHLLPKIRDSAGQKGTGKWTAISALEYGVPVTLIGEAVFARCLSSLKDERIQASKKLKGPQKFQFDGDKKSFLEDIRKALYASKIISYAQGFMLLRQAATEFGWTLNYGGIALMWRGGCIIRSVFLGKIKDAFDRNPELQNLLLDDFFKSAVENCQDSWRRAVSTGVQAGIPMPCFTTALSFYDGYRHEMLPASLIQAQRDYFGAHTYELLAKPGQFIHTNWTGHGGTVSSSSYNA
Sequence of Mitogen-activated protein kinase 7 (Homo sapiens) (Q13164 whole entry, looked up, the tested form may be a part): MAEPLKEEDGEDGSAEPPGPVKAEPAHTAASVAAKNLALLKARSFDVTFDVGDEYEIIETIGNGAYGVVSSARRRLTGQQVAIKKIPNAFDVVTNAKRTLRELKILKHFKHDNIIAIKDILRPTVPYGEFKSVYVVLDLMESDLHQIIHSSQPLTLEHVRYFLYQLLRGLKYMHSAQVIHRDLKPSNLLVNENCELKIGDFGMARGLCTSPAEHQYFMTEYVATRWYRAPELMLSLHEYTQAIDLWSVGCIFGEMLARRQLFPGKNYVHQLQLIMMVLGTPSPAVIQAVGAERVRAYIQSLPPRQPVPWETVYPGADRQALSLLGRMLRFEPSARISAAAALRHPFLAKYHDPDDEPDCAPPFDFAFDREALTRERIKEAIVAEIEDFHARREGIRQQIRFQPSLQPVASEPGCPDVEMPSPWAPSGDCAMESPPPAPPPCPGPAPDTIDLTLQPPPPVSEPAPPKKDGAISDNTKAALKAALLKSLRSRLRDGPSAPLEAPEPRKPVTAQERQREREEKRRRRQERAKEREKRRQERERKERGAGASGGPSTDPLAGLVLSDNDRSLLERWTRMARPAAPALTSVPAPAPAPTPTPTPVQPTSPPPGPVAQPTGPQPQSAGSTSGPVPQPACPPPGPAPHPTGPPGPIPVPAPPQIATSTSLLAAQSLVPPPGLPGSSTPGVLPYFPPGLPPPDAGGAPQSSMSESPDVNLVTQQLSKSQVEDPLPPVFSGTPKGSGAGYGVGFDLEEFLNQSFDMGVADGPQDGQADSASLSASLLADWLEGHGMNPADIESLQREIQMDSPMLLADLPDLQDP

As a reminder, the inhibition is the relative decrease from the control value, in per cent. Take `COc1cccc2c1CCC1CC(=O)CC[C@]21C` (some centres undefined): the inhibition in [1] was -1.22% (inactive). For the same compound, the red/green cell ratio (normalised) in experiment [2] is 0.76 (inactive). Also, the normalised cell number in experiment [2] (setting [15]) came out at 1; in experiment [2] (setting [16]), 0.76.

For `O=C(O)CCC(=O)OCC(NC(=O)C(Cl)Cl)C(O)c1ccc([N+](=O)[O-])cc1` (centres undefined), the inhibition in experiment [1] is 1.37% (inactive). Further, the red/green cell ratio (normalised) in [2] is 1.01 (inactive). In addition, the normalised cell number in [2] (setting [15]) is 1.15; in experiment [2] (setting [16]), 1.16.

As for `COc1ccc2c(=O)c(OC)c(-c3ccccc3)oc2c1`, the inhibition in experiment [1] was 5.12% (inactive). For the same compound, the red/green cell ratio (normalised) in experiment [2] is 0.95 (inactive). For the same compound, the normalised cell number turned out to be 1.07 in experiment [2] (setting [15]) and 1.02 in experiment [2] (setting [16]).

As for `N.N.O=C([O-])C1(C(=O)[O-])CCC1.[Pt+2]`, in experiment [1], the inhibition is -2.44% (inactive). For the same compound, the red/green cell ratio (normalised) in [2] is 0.96 (inactive). In addition, the normalised cell number in experiment [2] (setting [15]) is 1.09; in experiment [2] (setting [16]) it was 1.04.

What is called viability is the share of living cells, or the viability signal relative to a control. For `CCCCCCCCCCCC1=C(O)C(=O)C=C(O)C1=O`, the parasite load remaining in experiment [3] was 136% (inactive). Moreover, in experiment [3], the viability came to 84.4%. Also, the inhibition in experiment [1] is 15% (inactive). In addition, the red/green cell ratio (normalised) in experiment [2] is 0.91 (inactive). The normalised cell number in experiment [2] (setting [15]) amounted to 1.09; in experiment [2] (setting [16]), 1. The fold change in experiment [4] (setting [17]) is 0.793 (inactive) and 1.27 (inactive); in [4] (setting [18]) it was 2.63 and 0.764. In addition, the cell count in experiment [4] (setting [19]) was 7270 and 2440; in experiment [4] (setting [20]), 9160 and 1930. Moreover, the z-score is -0.242 (inactive) in experiment [5] (MELAS cybrid survival, CellTiter-Glo 48 h, stronger effect = higher value); -0.154 in experiment [5] (Rieske KO mouse fibroblast survival, CellTiter-Glo 72 h); -0.595 (inactive) in experiment [7]. Also, in [6], the luciferase signal was 40 AU (inactive).

Regarding `C[C@]12CC[C@@H](O)C[C@H]1CCc1ccccc12`, the inhibition in [1] was -3.83% (inactive). Further, in experiment [2], the red/green cell ratio (normalised) is 1.08 (inactive). Further, the normalised cell number in [2] (setting [15]) turned out to be 1.09; in experiment [2] (setting [16]) it was 1.17.

For the compound `C=C1C2=CC(=O)O[C@@H](c3ccoc3)[C@]2(C)CCC1[C@@]1(C)C=CC(=O)C(C)(C)[C@@H]1CC(=O)OC` (some centres undefined), the inhibition in [1] was 1.03% (inactive). For the same compound, the red/green cell ratio (normalised) in experiment [2] was 1.06 (inactive). Further, the normalised cell number in experiment [2] (setting [15]) came to 1.13; in [2] (setting [16]), 1.2.

Regarding `COc1ccc(C(=O)c2ccc(O)cc2)c(O)c1O`, the inhibition in [1] is -5.23% (inactive). The red/green cell ratio (normalised) in experiment [2] was 1.05 (inactive). In addition, the normalised cell number in experiment [2] (setting [15]) amounted to 0.85; in [2] (setting [16]) it was 0.89.

`COc1cc(OC)c2c(OC)c(-c3ccc4c(c3)OCO4)c(=O)oc2c1`: in [1], the inhibition was -4.99% (inactive). For the same compound, the red/green cell ratio (normalised) in [2] is 1.02 (inactive). The normalised cell number came out at 0.92 in experiment [2] (setting [15]) and 0.94 in [2] (setting [16]).

In the case of `O=C(O)c1cccnc1C(=O)O`, the inhibition in experiment [8] was -5.39%; in [1], 2.35% (inactive). For the same compound, in [9], the score came to 1.95. In experiment [10], this compound registered a rescue above control of 5.37. Further, the cytochrome c release ratio in experiment [11] was determined as 1.17. Besides, the inhibition of aggregation in experiment [12] was found to be 58.6%. The glutamate uptake change in experiment [13] was -5.4%. Further, the aggregation suppression score in experiment [14] was found to be 1.12. Also, in experiment [3], the parasite load remaining is 83.9% (inactive). Further, the viability in experiment [3] was 75.4%. The red/green cell ratio (normalised) in [2] was 0.71 (inactive). Besides, the results for the normalised cell number in [2] (setting [15]) and in [2] (setting [16]) were 1.39 and 0.99, respectively. In addition, the fold change in experiment [4] (setting [17]) is 0.98 (inactive) and 0.953 (inactive); in experiment [4] (setting [18]) it was 1.66 and 1.07. Moreover, the cell count in experiment [4] (setting [19]) is 9820 and 8590; in experiment [4] (setting [20]), 10000 and 9010. Also, the luciferase signal in experiment [6] is 84 AU (inactive). Further, in experiment [7], the z-score was 0.32 (inactive) and -0.225 (inactive).

For the compound `CC[C@H](/C=C/C(C)C1CCC2C3CCC4=CC(=O)CC[C@]4(C)C3CC[C@]12C)C(C)C` (some centres undefined), the inhibition in experiment [1] is 11.4% (inactive). The red/green cell ratio (normalised) in experiment [2] is 0.98 (inactive). Moreover, the normalised cell number worked out at 0.99 in experiment [2] (setting [15]) and 0.97 in experiment [2] (setting [16]).
